Molecules are shown by their SMILES. Hit rate of the full screen: of about 1,100 compounds, fewer than 10 were called active. Inconclusive results (about 6%) are left out. A selection follows. Values without a mark were called inactive. The call rests on the fitted dose curve; in most records, active means well fitted cell-killing curve with a large enough effect; inconclusive means small, poorly fitted or top-dose-only effect; inactive means flat fitted curve, though single readings scatter.
Potency means the concentration at half of the fitted maximal effect.

A short description of the test: qHTS of Nrf2 Activators: Hit Validation in Cytotox Assay.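 Further: compound exposure lasted 24 hours before the ATP readout.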 On activity change, negative = cytotoxicity: 0% is about no effect. The settings on record: Cell viability counter-screen for Nrf2 activator hits; series mostly up to 46.1 µM; activity change, negative = cytotoxicity: at the top concentration. The source says: Many diseases have some form of oxidative stress injury and ties to inflammation, causing a host of problems for the patient. The antioxidant response element (ARE) plays an important role in alleviating the harmful effects of oxidative stress. The antioxidant response element (ARE) is a transcriptional regulatory element involved in the activation of genes coding for a number of antioxidant proteins and detoxifying enzymes. These enzymes work in concert to protect tissues from oxidative insults and chemical toxicities in human hepatocytes and immune cells. The protective effects of ARE activation are primarily triggered through Nrf2 (NF-E2-related factor) binding to and activating AREs. It is known that Nrf2 controls the production of over 250 antioxidant and detoxification proteins (Hu et al., 2006), thereby protecting tissues by increasing cellular antioxidant content and suppressing inflammatory signaling pathways. The transcription factor Nrf2 is a central link between oxidative chemicals, such as phenolic antioxidants and electrophilic compounds, and the activation of ARE. Nrf2 levels are constitutively low as a consequence of its interaction with Keap1, which targets its degradation (Zipper and Mulcahy, 2002). Electrophiles react with key cysteine residues in Keap1, releasing Nrf2 and allowing its translocation to the nucleus. Once within the nucleus, Nrf2 complexes with coactivators such as p300, and binds to the AREs to induce gene transcription of cytoprotective enzymes, resulting in the prevention of toxicity. Activation of Nrf2 protects tissues by increasing cellular antioxidant content and suppressing inflammatory signaling pathways. Identifying novel and potent Nrf2 activators by using the AREc32 cell line to detect ARE activation by small molecules will lead to the identification and development of probes to study protective pathways in multiple tissues. These specific probes are essential to study the ARE pathway, and eventually to determine whether this pathway does activate genes that could protect against a host of diseases, including cardiovascular diseases, obesity, diabetes, Alzheimer's, and Parkinson's disease.
This project's aim is to identify novel and potent Nrf2 activators by using the AREc32 cell line to detect ARE activation by small molecules, which will lead to the identification and development of probes to study the ARE pathway. Cytotoxic compounds are flagged as active, and inactivity is desired in this assay.
NIH Chemical Genomics Center [NCGC]
NIH Molecular Libraries Probe Centers Network [MLPCN]
Assay Submitter (PI): Curtis Klaassen, University of Kansas Medical Center
Cell viability after compound treatment was measured using a luciferase-coupled ATP quantitation assay (CellTiter-Glo, Promega) in AREc32_fluc cells. The change of intracellular ATP content indicates the number of metabolically competent cells after compound treatment. AREc32_fluc cells were harvested from T225 flask and resuspended in phenol red free OPTI-MEM medium with 5% FBS. Then 5 microL of 200,000 cells/ml resuspended cells was dispensed into each well of white, solid bottom, 1536-well tissue culture-treated plates using a Multidrop Combi dispenser. After overnight culture at 37 degrees C with 5% CO2, a total of 23 nL of compounds at 7 selected concentrations from the cherry pick or positive control (40 uM stock of CDDO-IM and 2 mM of tBHQ) in DMSO was transferred to each well of the assay plate using a pintool (Kalypsys, San Diego, CA), and the plates were further incubated at 37 degrees C with 5% CO2 for 24 hours. After that, 4 microL of CellTilter-GloTM luminescent substrate mix (Promega) was added to each well. The plate was incubated at room temperature for 30 minutes. The plates were measured on a ViewLux plate reader (PerkinElmer) with clear filter.
Background: qHTS replaces the single test concentration by a dilution series.
Consider `C/C(=N/NC(=O)CNC(=O)/C=C/c1ccco1)c1ccc(Cl)cc1`, for which the “activity change, negative = cytotoxicity” value is -4.27%.
As for `O=C1COc2ccc(C(=O)COC(=O)/C=C/c3ccco3)cc2N1`, the “activity change, negative = cytotoxicity” value was -0.414%.
Consider `O=C1C(Cl)=C(Nc2ccccc2)C(=O)c2ccccc21`, for which the Potency was 16.4 µM (active).
As to `O=C1/C(=C/c2ccccc2O)SC(=S)N1Cc1cccnc1`, the “activity change, negative = cytotoxicity” value was 4.53%.
On to `Cc1ccc2ccc(C3C(=O)c4ccccc4C3=O)nc2c1`, for which the “activity change, negative = cytotoxicity” value was 3.2%.
Same read-out and setting: the figure for `O=c1cc(-c2ccccc2Cl)oc2c(Br)ccc(O)c12` is -1.03%; for `O=C(N/N=C\c1ccco1)Nc1cccc(Cl)c1` it is -10.8%.
On the same count and under the same terms, the figure for `c1ccc(N2CC3COc4ccccc4C3=N2)cc1` (stereo not given) is 4.77%.
Same read-out and setting: for `O=C(/C=C/c1ccccc1Cl)Nc1nc(-c2cccs2)ns1` the value was -0.488%; for `CCCCn1c(O)c(N=Nc2ccccn2)c2ccccc21`, -4.62%.
In the case of `Cc1ccc(-c2nc(NCc3ccco3)c3ccccc3n2)cc1`, the “activity change, negative = cytotoxicity” value was -1.85%.
Still for that read-out and setting: the figure for `Cc1ccc(C)c(/C=N/Nc2ccccn2)c1` is 9.8%.
Still for that read-out and setting: for `O=C(c1ccccc1)[C@@H]1[C@@H]2C(=O)N(c3ccc(F)cc3)C(=O)[C@@H]2C2CCCN21` (stereo not given in full) the value was 4.57%.
Consider `CC(/C=N/NC(=O)Cc1cccn1C)=C\c1ccco1`, for which the “activity change, negative = cytotoxicity” value is 7.92%.
The same measure, in the same setting: for `O=C(CSc1ccccn1)N/N=C/c1ccccc1[N+](=O)[O-]` the value was 2.77%; for `O=C(Oc1cccc(-c2cnc3ccccc3n2)c1)c1ccco1`, -1.91%; for `Clc1nc2sccn2c1/C=N/n1cnc2ccccc21`, 6.23%.
Take `CN1c2ccsc2/C(=N/Nc2ccccc2)CS1(=O)=O`: the “activity change, negative = cytotoxicity” value is -1.51%.
Take `Cc1ccc(O)c(NC(=O)c2cccc(NC(=O)c3ccco3)c2)c1`: the “activity change, negative = cytotoxicity” value is 2.1%.
On the same count and under the same terms, for `COc1ccccc1Nc1nc2ccccc2n2cnnc12` the value was 7.57%; for `Nc1c(Cl)cc(N=Nc2ccccc2)cc1Cl`, -1.01%; for `CCOC(=O)N/N=C\C=C\c1ccco1`, 2.28%.
`O=C(/C=C/Nc1ccc(F)c(Cl)c1)c1ccco1`: the “activity change, negative = cytotoxicity” value was -0.863%.
On to `O=c1[nH]c(SCc2cccc([N+](=O)[O-])c2)nc2[nH]ncc12`, for which the “activity change, negative = cytotoxicity” value was 0.58%.
For the compound `Clc1ccccc1C=NNc1ccccn1`, the “activity change, negative = cytotoxicity” value was 0.451%.
Still for that read-out and setting: the figure for `Nc1nonc1N/N=C/c1c(O)ccc2ccccc12` is 8.84%.
On to `CCOC(=O)COn1c(=O)c(-c2ccco2)[n+]([O-])c2ccccc21`, for which the “activity change, negative = cytotoxicity” value is 5.99%.
The same measure, in the same setting: for `O=C(Nc1nc(=O)c2ccccc2s1)c1ccccc1` the value was -18.4%; for `NC(=O)c1c(NC(=O)c2ccco2)sc2c1CCC2`, 1.87%.
With `COc1ccc(-c2nnc3c4ccccc4c(C)nn23)cc1`, the “activity change, negative = cytotoxicity” value was 4.5%.
Consider `COc1ccc(/C(N)=N/OC(=O)c2cccc([N+](=O)[O-])c2)cc1`, for which the “activity change, negative = cytotoxicity” value was -1.04%.
Consider `NC(=S)NN=C1CSSC1`, for which the “activity change, negative = cytotoxicity” value is -21.6%.
On the same count and under the same terms, for `CCN(C(=O)Cn1nnc2sc(-c3ccccc3)cc2c1=O)c1cccc(C)c1` the value was -9.78%; for `Cc1ccc(Cn2c(/C=C/c3ccco3)nc3ccccc32)cc1`, -21.8%.
For the compound `COc1ccc(OC)c(C=C2CCc3ccccc3C2=O)c1`, the “activity change, negative = cytotoxicity” value is 1.45%.
Consider `Cc1ccc(-c2cc(C(F)(F)F)c(C#N)c(SCCC#N)n2)o1`, for which the “activity change, negative = cytotoxicity” value is 6.99%.
Same read-out and setting: for `COc1ccc2[nH]c3c(NCc4ccco4)ncnc3c2c1` the value was -2.65%; for `Cc1ccc([N+](=O)[O-])c(OCc2ncc(Cl)n2C)c1`, -2.21%.
On the same count and under the same terms, the figure for `N#C/C(=C(/O)c1ccc(Br)s1)c1nc2ccccc2[nH]1` is -1.87%; for `O=[N+]([O-])c1ccc(NN=Cc2ccco2)nc1` it is 10.9%.
For `CCOC(=O)c1c(NC(=O)/C=C/c2ccc(C)o2)sc(C)c1C`, the “activity change, negative = cytotoxicity” value was 4.84%.
As for `COc1ccc(Cl)cc1NC(=O)C1COc2ccccc2O1` (stereo not given), the “activity change, negative = cytotoxicity” value is 4.89%.
Same read-out and setting: the figure for `O=c1nc2c(-c3ccccc3F)n[nH]n2c2ccccc12` is -3.43%; for `CC(C)CCn1c(O)c(N=Nc2ccccn2)c2ccccc21` it is 5.08%.
The same measure, in the same setting: the figure for `O=c1[nH]ncc(N/N=C\c2cccs2)c1Cl` is 2.39%.
On the same count and under the same terms, the figure for `COc1ccc(Cl)cc1C(=O)O/N=C(\N)c1ccccn1` is -3.19%; for `O=Cc1c(NCc2ccco2)nc2ccccn2c1=O` it is 7.6%; for `COc1ccc(O)c(-c2cc(-c3ccccc3Cl)[nH]n2)c1` it is -8.44%.
On to `O=c1[nH]c(O)c(/C=C2\C=Nc3ccc(Br)cc32)[nH]1`, for which the “activity change, negative = cytotoxicity” value was 8.92%.
Turning to `N#Cc1cccn1-c1nccc(-c2cccs2)n1`, the “activity change, negative = cytotoxicity” value is 6.19%.
Same read-out and setting: the figure for `O=c1oc2ccccc2nc1/C=C(\O)c1ccc(Br)cc1` is -1.91%.
`O=C(NC(=S)Nc1cc([N+](=O)[O-])ccc1Cl)c1ccccc1`: the “activity change, negative = cytotoxicity” value was 2.33%.
Still for that read-out and setting: for `O=[N+]([O-])c1ccc(/C=N/Nc2ccc3ccccc3c2)o1` the value was -19.5%; for `CC(=O)c1cccc(NC(=O)c2cc(Cl)sc2Cl)c1`, 2.61%; for `N/C(=N\OC(=O)c1cc(Cl)ccc1Cl)c1cccnc1`, -4.62%.
The same measure, in the same setting: the figure for `COc1ccc2oc3cc(Cl)ccc3c(=O)c2c1` is -1.78%.
Turning to `c1ccc(-c2cnc(-c3ccccc3)nn2)cc1`, the “activity change, negative = cytotoxicity” value was -0.44%.
The same measure, in the same setting: for `O=c1oc2ccccc2cc1-c1nc(-c2cccs2)cs1` the value was 2.24%; for `O=C(Nc1ccccc1[N+](=O)[O-])C1COc2ccccc2O1` (stereo not given), 1.87%; for `CC(C)Nc1ccc(-c2nc(-c3ccco3)no2)cc1[N+](=O)[O-]`, 10.1%.
